A short description of test [1]: E. coli DRC41 culture turbidity changes, primary screen, E. coli filamentation inducer project, strain DRC41, OD650, 48 h (AID 1152).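 Note: E. coli MC1000 strain DRC41 lacking acrAB efflux pump and sulA.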 The following applies: E. coli DRC41 (acrAB sulA), higher = more signal, called active from +8 up or from −8 down.
Test [2] is described as follows: small-molecule binders of probe aLefty1, primary screen, biochemical, small-molecule microarray, 635/667 nm fluorescence (AID 1153).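 Note: score merges spot fluorescence with signal-to-noise ratio from the scanned slide images.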 The conditions noted are these: higher = more signal.
Test [3] can be described thus: PSAC antagonists in infected red cells, primary screen, cell-based, P. falciparum Indochina, OD700, 1 h (AID 1154). The following applies: P. falciparum Indochina infected RBC osmotic lysis, higher = more signal, called active from +8 up or from −8 down.
Test [4] can be described thus: PSAC antagonists in infected red cells, primary screen, cell-based, P. falciparum Indochina, OD700, 2 h (AID 1155).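 Note: lysis reports solute entry through the parasite surface anion channel PSAC; channel blockers reduce lysis of infected cells.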 The following applies: P. falciparum Indochina infected erythrocytes, osmotic lysis OD700; higher = more signal, called active from +8 up or from −8 down.
Test [5] in a line: osmotic lysis modulators in infected erythrocytes, primary screen, PSAC antagonist project, cell-based, P. falciparum Indochina, OD700, 3 h (AID 1156). The conditions noted are these: higher = more signal, called active from +8 up or from −8 down.
A short description of test [6]: PSAC antagonists in infected red cells, primary screen, cell-based, P. falciparum Indochina, OD700, 18 h (AID 1157). The following applies: P. falciparum Indochina infected erythrocytes, osmotic lysis OD700, 18 h; higher = more signal, called active from +8 up or from −8 down.
Test [7] can be described thus: modulators of S6 phosphorylation in cells, primary screen, cell-based, A549, cytoblot, luminescence, serum-stimulated (AID 1158).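 Note: serum-stimulated A549 lung adenocarcinoma cells; signal is phosphorylated S6 detected by cytoblot immunostaining with HRP secondary.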 The following applies: A549 phospho-S6 cytoblot, 5 h, higher = more signal.
Test [8] addresses NADPH oxidase 2 (Homo sapiens) (UniProt P04839). In words: NOX2-dependent H2O2 signal modulators, primary screen, NOX inhibitor project, cell-based, HEK293-NOX2, PMA-stimulated, Amplex Red fluorescence (AID 1159). Note: test concentration not given here. The following applies: 45 min, higher = more signal, called active from +8 up or from −8 down.
The target in test [9] is NADPH oxidase 4 (Homo sapiens) (UniProt Q9NPH5). The test can be described thus: NOX4-dependent H2O2 signal modulators, primary screen, NOX inhibitor project, cell-based, HEK293-NOX4, tetracycline-induced, Amplex Red fluorescence (AID 1160). The following applies: 45 min, higher = more signal, called active from +8 up or from −8 down.
Sequence of NADPH oxidase 4 (Homo sapiens) (Q9NPH5 whole entry, looked up): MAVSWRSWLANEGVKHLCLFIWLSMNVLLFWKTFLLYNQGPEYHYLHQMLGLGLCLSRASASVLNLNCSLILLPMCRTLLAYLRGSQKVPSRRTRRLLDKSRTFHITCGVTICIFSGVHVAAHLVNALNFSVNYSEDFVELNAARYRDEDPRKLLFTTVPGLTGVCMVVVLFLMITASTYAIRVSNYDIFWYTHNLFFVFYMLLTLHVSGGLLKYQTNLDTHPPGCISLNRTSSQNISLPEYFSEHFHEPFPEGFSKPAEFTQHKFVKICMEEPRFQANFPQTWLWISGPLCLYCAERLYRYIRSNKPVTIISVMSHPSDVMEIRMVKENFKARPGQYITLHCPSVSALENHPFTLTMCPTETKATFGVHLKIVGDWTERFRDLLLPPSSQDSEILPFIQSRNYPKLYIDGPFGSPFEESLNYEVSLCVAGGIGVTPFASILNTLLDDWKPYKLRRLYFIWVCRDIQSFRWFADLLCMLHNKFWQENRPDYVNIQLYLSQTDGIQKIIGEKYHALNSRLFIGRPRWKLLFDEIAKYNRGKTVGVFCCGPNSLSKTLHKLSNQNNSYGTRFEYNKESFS
Test [10] addresses NADPH oxidase 5 (Homo sapiens) (UniProt Q96PH1). In words: NOX5-dependent H2O2 signal modulators, primary screen, NOX inhibitor project, cell-based, HEK293-NOX5, Amplex Red fluorescence (AID 1161). The following applies: HEK293-NOX5, ionomycin, 45 min, higher = more signal.
Test [11] can be described thus: A549 cell viability effects, profiling panel, calcein-AM fluorescence, 48 h, basal (AID 1162). Note: test concentration not given here. The following applies: higher = more signal.
Test [12] in a line: adipocyte viability effects, profiling panel, cell-based, 3T3-L1 adipocytes, calcein-AM fluorescence, 48 h, basal (AID 1163). Note: test concentration not given here. The following applies: 3T3-L1 adipocytes viability, higher = more signal.
A short description of test [13]: HepG2 cell viability effects, profiling panel, calcein-AM fluorescence, 48 h, basal (AID 1164). Note: test concentration not given here. The conditions noted are these: higher = more signal.
Test [14] in a line: MM1S cell viability effects, profiling panel, calcein-AM fluorescence, 48 h, basal (AID 1165).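 Note: viability of MM1S multiple myeloma cells under basal unstimulated conditions; test concentration not given here.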 The conditions noted are these: higher = more signal.
A short description of test [15]: basal RPMI8226 viability, no added stimulus, profiling panel, cell-based, calcein-AM fluorescence, 48 h, PK04 Diversity Set (AID 1166).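 Note: cells grown under basal conditions without added stimulus; test concentration not given here.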 The conditions noted are these: RPMI8226 myeloma viability, higher = more signal.
Test [16] in a line: basal HepG2 mitochondrial membrane potential changes, profiling panel, cell-based, JC-1 fluorescence, 24 h, 100 nL compound (AID 1167). Note: test concentration not given here. The conditions noted are these: higher = more signal.
Test [17] can be described thus: basal 3T3-L1 adipocyte mitochondrial potential changes, profiling panel, cell-based, JC-1 fluorescence, 3T3-L1 adipocytes, 24 h, 100 nL compound (AID 1168). Note: test concentration not given here. The following applies: JC-1 mitochondrial fluorescence, higher = more signal, called active from +8 up or from −8 down.
The nature of test [18]: basal RPMI8226 mitochondrial membrane potential changes, profiling panel, cell-based, JC-1 fluorescence, 24 h, 100 nL compound (AID 1169). Note: test concentration not given here. The conditions noted are these: RPMI8226 myeloma, JC-1 mitochondrial potential fluorescence, higher = more signal.
The nature of test [19]: basal MM1S mitochondrial membrane potential changes, profiling panel, cell-based, JC-1 fluorescence, 24 h, 100 nL compound (AID 1170). Note: test concentration not given here. The conditions noted are these: higher = more signal.
Test [20] is described as follows: A549 lung cancer cell viability effects, profiling panel, resazurin fluorescence, 24 h, PK04 Diversity Set (AID 1171). Note: test concentration not given here. The following applies: higher = more signal, called active from +8 up or from −8 down. For orientation: Alamar Blue is a resazurin reagent that responds to reducing activity.

The source made the active and inactive calls.

Sequence of NADPH oxidase 2 (Homo sapiens) (P04839 whole entry, looked up): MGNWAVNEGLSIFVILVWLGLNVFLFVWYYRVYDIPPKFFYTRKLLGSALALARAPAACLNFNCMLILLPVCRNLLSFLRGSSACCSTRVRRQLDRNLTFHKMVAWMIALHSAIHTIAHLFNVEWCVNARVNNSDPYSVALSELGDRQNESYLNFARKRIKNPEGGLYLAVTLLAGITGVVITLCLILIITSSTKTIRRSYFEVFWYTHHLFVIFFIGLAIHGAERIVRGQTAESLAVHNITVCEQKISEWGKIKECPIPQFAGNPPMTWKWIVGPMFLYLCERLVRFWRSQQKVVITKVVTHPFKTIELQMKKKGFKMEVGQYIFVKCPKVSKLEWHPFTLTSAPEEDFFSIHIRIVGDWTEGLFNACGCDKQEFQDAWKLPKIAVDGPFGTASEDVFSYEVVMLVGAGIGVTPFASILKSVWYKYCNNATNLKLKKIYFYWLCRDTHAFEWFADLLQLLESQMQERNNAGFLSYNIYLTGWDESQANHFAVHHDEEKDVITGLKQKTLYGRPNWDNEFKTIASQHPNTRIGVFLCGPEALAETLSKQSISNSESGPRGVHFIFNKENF
Sequence of NADPH oxidase 5 (Homo sapiens) (Q96PH1 whole entry, looked up): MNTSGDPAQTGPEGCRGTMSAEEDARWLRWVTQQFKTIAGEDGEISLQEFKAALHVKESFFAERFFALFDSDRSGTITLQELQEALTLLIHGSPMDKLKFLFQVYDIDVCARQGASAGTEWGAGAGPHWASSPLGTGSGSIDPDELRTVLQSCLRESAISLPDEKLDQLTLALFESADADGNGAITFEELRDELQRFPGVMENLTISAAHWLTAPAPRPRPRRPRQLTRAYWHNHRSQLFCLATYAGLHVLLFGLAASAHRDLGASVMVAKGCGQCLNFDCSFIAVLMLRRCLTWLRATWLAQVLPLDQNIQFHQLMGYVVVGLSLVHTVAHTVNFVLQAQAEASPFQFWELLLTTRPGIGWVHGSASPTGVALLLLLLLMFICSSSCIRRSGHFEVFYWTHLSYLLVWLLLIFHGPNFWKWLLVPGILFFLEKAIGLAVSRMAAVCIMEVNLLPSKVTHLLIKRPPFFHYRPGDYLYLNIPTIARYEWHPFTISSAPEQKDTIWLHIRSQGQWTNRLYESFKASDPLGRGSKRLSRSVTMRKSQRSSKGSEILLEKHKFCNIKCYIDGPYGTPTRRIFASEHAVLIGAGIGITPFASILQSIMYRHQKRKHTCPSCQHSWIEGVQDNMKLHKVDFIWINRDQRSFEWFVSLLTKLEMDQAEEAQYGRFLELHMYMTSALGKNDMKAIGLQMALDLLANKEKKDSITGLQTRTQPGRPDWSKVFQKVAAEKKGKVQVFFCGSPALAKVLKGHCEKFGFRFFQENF

Regarding `C=C(/C(=C/C[C@@H](OC(=O)c1ccncc1)c1ccc(CO)o1)c1cc(C(=O)OC)ccc1OC)C(C)C`, the z-score in test [1] was 0.694 (inactive); in test [3], 6.4 (inactive); in test [4] it was 1.47 (inactive); in test [5], 2.63 (inactive); in test [6], 0.529 (inactive); in test [7], 0.57. The z-score in test [8] was -0.0543 (inactive); in test [9] it was -0.699 (inactive); in test [10], -0.86; in [11], 0.621; in test [12] it was -0.619; in [13] it was 0.486. For the same compound, the z-score in test [14] is -2.99; in test [15], -2.18; in test [16] it was 0.654; in test [17], -0.369 (inactive); in test [18] it was -0.688; in test [19], -1.97. In addition, the z-score in [20] was -0.0675 (inactive). The same compound had a composite z-score in test [2] of 0.107.

As to `Cc1ccc(F)cc1S(=O)(=O)N[C@@H]1CCN(Cc2ccc(C(F)(F)F)cc2)C1`, the z-score in test [1] is -5.36 (inactive); in [3] it was 4.85 (inactive); in [4], 1.15 (inactive); in [5], 0.129 (inactive); in test [6] it was 0.624 (inactive); in [7] it was -0.147. The z-score in test [8] is -0.344 (inactive); in test [9], -1.19 (inactive); in [10] it was -2; in [11] it was -0.455; in test [12] it was -1.68; in test [13], -1.82. Further, the z-score is -2.4 in test [14]; -2.09 in test [15]; -3.18 in [16]; -0.332 (inactive) in test [17]; -0.615 in test [18]; -1.75 in [19]. Further, the z-score in test [20] was -0.196 (inactive). This compound also had a composite z-score in [2] of -0.152.

As to `C=C(C(=O)CC[C@@H](OC(=O)c1cccnc1)c1ccc(CO)o1)C(C)C`, the z-score is -0.766 (inactive) in test [1]; 1.42 (inactive) in test [3]; 0.0559 (inactive) in [4]; 0.375 (inactive) in test [5]; 0.209 (inactive) in [6]; -0.211 in test [7]. The z-score in [8] was 1.22 (inactive); in test [9] it was -0.133 (inactive); in test [10], 0.337; in [11] it was -0.628; in [12] it was 0.153; in [13], -0.545. In addition, the z-score in test [14] was -1.06; in [15] it was -0.56; in test [16], -1.3; in test [17], 0.0907 (inactive); in test [18] it was 0.283; in test [19], 0.48. The z-score in test [20] is -0.297 (inactive). This compound had a composite z-score in test [2] of 0.329.

On to `O=C1C[C@@](C(=O)O)(c2ccc([N+](=O)[O-])cc2)[C@@H](c2ccc(CO)cc2I)N1C1CCCCC1`, for which the z-score in test [1] is 1.52 (inactive); in [3], 17.5 (active); in test [4], 2.77 (inactive); in test [5], 3.02 (inactive); in test [6], 0.202 (inactive); in test [7] it was 1.84. Moreover, the z-score is 1.46 (inactive) in test [8]; -2.82 (inactive) in [9]; -1.78 in [10]; 1.05 in test [11]; 1.32 in test [12]; 0.279 in [13]. Moreover, the z-score in test [14] was -3.6; in test [15], -3.61; in test [16], 0.053; in [17], -0.962 (inactive); in [18] it was -0.826; in test [19], -1.86. In addition, the z-score in test [20] is 0.597 (inactive). The compound further returned a composite z-score in [2] of 0.208.

As to `C=C(CCCC)/C(=C/C[C@H](OC(C)=O)c1ccc(CO)o1)c1cc(C(=O)OC)ccc1OC`, the z-score in [1] was 0.302 (inactive); in [3] it was 1.99 (inactive); in test [4], -0.526 (inactive); in [5], 1.62 (inactive); in test [6], -2.02 (inactive); in test [7] it was 1.61. Also, the z-score in test [8] is -0.764 (inactive); in test [9], -0.262 (inactive); in [10] it was -1.54; in test [11] it was -0.0865; in [12], 1.03; in test [13], -0.888. In addition, the z-score is -2.21 in test [14]; -2.15 in test [15]; -0.854 in test [16]; -0.356 (inactive) in [17]; 0.292 in test [18]; 0.6 in test [19]. Also, the z-score in test [20] was -0.684 (inactive). Also, the composite z-score in test [2] was -0.0501.

Take `COc1ccc(C#Cc2ccc3c(c2)[C@]2(C(=O)N3)[C@H](C(=O)N3CCc4cc(OC)c(OC)cc4C3)[C@H]3C(=O)O[C@H](c4ccccc4)[C@H](c4ccccc4)N3[C@@H]2c2ccc(OCCO)cc2)cc1`: the z-score in test [1] is 1.82 (inactive); in [3], 5.73 (inactive); in [4] it was 2.37 (inactive); in test [5] it was 0.279 (inactive); in test [6], 1.42 (inactive); in test [7], 0.0867. The z-score in test [8] was 0.0908 (inactive); in test [9] it was 0.246 (inactive); in [10], 0.115; in [11] it was 1.04; in [12] it was 0.386; in test [13], 0.515. The z-score in test [14] was -0.73; in [15], 0.223; in [16], -0.233; in [17] it was 2.37 (inactive); in test [18], -0.513; in [19], -1.5. Also, the z-score in test [20] was 0.185 (inactive). Moreover, the composite z-score in [2] was 0.423.

`COCCOC(=O)N1C(=O)[C@@]2(c3cc(C#Cc4ccc(OC)cc4)ccc31)[C@H](c1ccc(OCCO)cc1)N1[C@H](c3ccccc3)[C@H](c3ccccc3)OC(=O)[C@H]1[C@@H]2C(=O)N1CCc2cc(OC)c(OC)cc2C1`: the z-score was 2.55 (inactive) in [1]; 4.14 (inactive) in test [3]; 1.8 (inactive) in [4]; -0.867 (inactive) in test [5]; 0.608 (inactive) in test [6]; 1.02 in [7]. Also, the z-score was 0.576 (inactive) in [8]; 0.459 (inactive) in test [9]; 1.27 in test [10]; 0.618 in test [11]; 0.979 in [12]; 0.156 in [13]. Moreover, the z-score was 0.427 in [14]; 0.959 in test [15]; -0.343 in test [16]; 2.92 (inactive) in test [17]; -0.322 in [18]; -1.24 in [19]. The z-score in test [20] is 0.216 (inactive). The composite z-score in [2] stood at 0.212.

Turning to `C=C(/C(=C/C[C@@H](OC(C)=O)c1ccc(CO)o1)c1cnc2ccccc2c1)C(C)C`, the z-score in test [1] was 0.727 (inactive); in test [3] it was 4.83 (inactive); in test [4] it was 1.28 (inactive); in test [5], 1.74 (inactive); in test [6], 0.332 (inactive); in test [7], 1.04. In addition, the z-score in test [8] was 0.334 (inactive); in test [9], -1.99 (inactive); in test [10], -0.957; in test [11] it was -0.0718; in [12], 1.36; in [13], -1.07. In addition, the z-score in test [14] was -0.644; in test [15], -0.596; in test [16], -1.33; in test [17] it was -0.561 (inactive); in [18] it was -0.292; in test [19], 0.335. The z-score in test [20] is -1.45 (inactive). Further, the composite z-score in test [2] is -0.147.

Consider `CC1(C)C(=O)C(c2ccccc2)=C2CN3C(=O)N(CCc4ccccc4)C(=O)C3(Cc3ccccc3)C=C21` (stereo not given), for which the z-score is -1.23 (inactive) in test [1]; 2.06 (inactive) in [3]; 0.541 (inactive) in [4]; 0.483 (inactive) in test [5]; 0.861 (inactive) in test [6]; -0.196 in [7]. In addition, the z-score in test [8] was -0.147 (inactive); in [9], 0.405 (inactive); in test [10], -1.62; in test [11], -0.739; in test [12], -0.295; in test [13] it was 0.54. For the same compound, the z-score in [14] was -0.0119; in test [15] it was 0.0826; in test [16], 0.000299; in [17], -0.385 (inactive); in test [18], -0.871; in test [19] it was -1.52. The z-score in test [20] was 0.199 (inactive). Moreover, in test [2], the composite z-score came to 0.647.
